# Source: PubChem BioAssay
# The source made the active and inactive calls.
# Columns and labels:
# [1] = tested on: PRMT1 (protein arginine N-methyltransferase 1); assay: small molecules binding arginine methyltransferase PRMT1 – biochemical, small-molecule microarray, 635 nm fluorescence, primary screen (AID 1088); details: higher = more signal;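 further: binding of Prmt1 protein to compounds spotted on small-molecule microarray slides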
# [2] = growth effects on S. cerevisiae YJM789 – YJM789 clinical isolate, OD600, 24 h, basal, primary screen (AID 1089); details: higher = more signal, called active from +8 up or from −8 down;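 further: growth of clinical yeast isolate S. cerevisiae YJM 789 seeded 1000 cells per well; test concentration not given here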
# [3] = S. pombe growth modifiers, basal conditions – strain 972, OD600, 24 h, no modulator, primary screen (AID 1090);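 further: basal condition with compound alone and no growth modifier present; test concentration not given here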; details: S. pombe 972 growth, higher = more signal, called active from +8 up or from −8 down
# [4] = budding yeast growth modifiers under rapamycin – strain BY4716, OD600, 96 h, primary screen (AID 1091); further: test concentration not given here; details: S. cerevisiae BY4716 + rapamycin, higher = more signal, called active from +8 up or from −8 down
# [5] = target: Torsin-1A-interacting protein 2 (Homo sapiens) (UniProt Q8NFQ8); assay: small molecules binding lysate-expressed LULL1 – cell lysate, human LULL1 lysate, 635/667 nm fluorescence, primary screen (AID 1092); details: small-molecule microarray, hLULL1 lysate binding, 635 nm fluorescence; higher = more signal;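 further: probe is lysate of COS7 cells overexpressing human LULL1; score merges per-feature 667 nm fluorescence with signal-to-noise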
# Chain of Torsin-1A-interacting protein 2 (Homo sapiens) (Q8NFQ8 whole entry, looked up): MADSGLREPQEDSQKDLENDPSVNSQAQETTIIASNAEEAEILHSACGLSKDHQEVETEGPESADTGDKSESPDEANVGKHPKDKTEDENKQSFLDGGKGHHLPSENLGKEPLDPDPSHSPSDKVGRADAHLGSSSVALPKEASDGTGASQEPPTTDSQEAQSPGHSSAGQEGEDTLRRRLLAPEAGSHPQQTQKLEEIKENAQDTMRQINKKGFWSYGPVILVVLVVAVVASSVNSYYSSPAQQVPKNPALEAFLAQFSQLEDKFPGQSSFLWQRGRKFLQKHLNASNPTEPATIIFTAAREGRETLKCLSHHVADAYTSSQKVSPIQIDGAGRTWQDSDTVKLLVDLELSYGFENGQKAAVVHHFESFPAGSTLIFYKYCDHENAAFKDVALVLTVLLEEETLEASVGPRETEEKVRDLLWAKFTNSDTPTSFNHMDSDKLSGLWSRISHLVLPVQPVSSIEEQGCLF
# [6] = optical density change of DRC41 E. coli – strain DRC41, OD650, 24 h, E. coli filamentation project, primary screen (AID 1093);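 further: MC1000 strain lacking acrAB efflux and sulA so SOS filamentation is blocked; test concentration not given here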; details: E. coli DRC41 growth, higher = more signal, called active from +8 up or from −8 down
# [7] = probe aLefty2 binding to arrayed compounds – biochemical, biotinylated probe, 635/667 nm fluorescence, primary screen (AID 1094); details: small-molecule microarray, higher = more signal;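 further: score merges spot fluorescence near 667 nm with spot signal-to-noise ratio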
# [8] = tested on: Noggin (protein binding on small-molecule microarray); assay: small molecules binding Noggin protein – biochemical, 635/667 nm fluorescence, primary screen (AID 1095); details: 635 nm fluorescence, higher = more signal;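 further: score merges 667 nm feature fluorescence with signal to noise over triplicate slides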
# [9] = target: Neurogenic locus notch homolog protein 3 (Homo sapiens) (UniProt Q9UM47); assay: small molecules binding NOTCH3 protein – biochemical, 635/667 nm fluorescence, primary screen (AID 1096); details: small-molecule microarray, 635 nm fluorescence, higher = more signal
# Chain of Neurogenic locus notch homolog protein 3 (Homo sapiens) (Q9UM47 whole entry, looked up): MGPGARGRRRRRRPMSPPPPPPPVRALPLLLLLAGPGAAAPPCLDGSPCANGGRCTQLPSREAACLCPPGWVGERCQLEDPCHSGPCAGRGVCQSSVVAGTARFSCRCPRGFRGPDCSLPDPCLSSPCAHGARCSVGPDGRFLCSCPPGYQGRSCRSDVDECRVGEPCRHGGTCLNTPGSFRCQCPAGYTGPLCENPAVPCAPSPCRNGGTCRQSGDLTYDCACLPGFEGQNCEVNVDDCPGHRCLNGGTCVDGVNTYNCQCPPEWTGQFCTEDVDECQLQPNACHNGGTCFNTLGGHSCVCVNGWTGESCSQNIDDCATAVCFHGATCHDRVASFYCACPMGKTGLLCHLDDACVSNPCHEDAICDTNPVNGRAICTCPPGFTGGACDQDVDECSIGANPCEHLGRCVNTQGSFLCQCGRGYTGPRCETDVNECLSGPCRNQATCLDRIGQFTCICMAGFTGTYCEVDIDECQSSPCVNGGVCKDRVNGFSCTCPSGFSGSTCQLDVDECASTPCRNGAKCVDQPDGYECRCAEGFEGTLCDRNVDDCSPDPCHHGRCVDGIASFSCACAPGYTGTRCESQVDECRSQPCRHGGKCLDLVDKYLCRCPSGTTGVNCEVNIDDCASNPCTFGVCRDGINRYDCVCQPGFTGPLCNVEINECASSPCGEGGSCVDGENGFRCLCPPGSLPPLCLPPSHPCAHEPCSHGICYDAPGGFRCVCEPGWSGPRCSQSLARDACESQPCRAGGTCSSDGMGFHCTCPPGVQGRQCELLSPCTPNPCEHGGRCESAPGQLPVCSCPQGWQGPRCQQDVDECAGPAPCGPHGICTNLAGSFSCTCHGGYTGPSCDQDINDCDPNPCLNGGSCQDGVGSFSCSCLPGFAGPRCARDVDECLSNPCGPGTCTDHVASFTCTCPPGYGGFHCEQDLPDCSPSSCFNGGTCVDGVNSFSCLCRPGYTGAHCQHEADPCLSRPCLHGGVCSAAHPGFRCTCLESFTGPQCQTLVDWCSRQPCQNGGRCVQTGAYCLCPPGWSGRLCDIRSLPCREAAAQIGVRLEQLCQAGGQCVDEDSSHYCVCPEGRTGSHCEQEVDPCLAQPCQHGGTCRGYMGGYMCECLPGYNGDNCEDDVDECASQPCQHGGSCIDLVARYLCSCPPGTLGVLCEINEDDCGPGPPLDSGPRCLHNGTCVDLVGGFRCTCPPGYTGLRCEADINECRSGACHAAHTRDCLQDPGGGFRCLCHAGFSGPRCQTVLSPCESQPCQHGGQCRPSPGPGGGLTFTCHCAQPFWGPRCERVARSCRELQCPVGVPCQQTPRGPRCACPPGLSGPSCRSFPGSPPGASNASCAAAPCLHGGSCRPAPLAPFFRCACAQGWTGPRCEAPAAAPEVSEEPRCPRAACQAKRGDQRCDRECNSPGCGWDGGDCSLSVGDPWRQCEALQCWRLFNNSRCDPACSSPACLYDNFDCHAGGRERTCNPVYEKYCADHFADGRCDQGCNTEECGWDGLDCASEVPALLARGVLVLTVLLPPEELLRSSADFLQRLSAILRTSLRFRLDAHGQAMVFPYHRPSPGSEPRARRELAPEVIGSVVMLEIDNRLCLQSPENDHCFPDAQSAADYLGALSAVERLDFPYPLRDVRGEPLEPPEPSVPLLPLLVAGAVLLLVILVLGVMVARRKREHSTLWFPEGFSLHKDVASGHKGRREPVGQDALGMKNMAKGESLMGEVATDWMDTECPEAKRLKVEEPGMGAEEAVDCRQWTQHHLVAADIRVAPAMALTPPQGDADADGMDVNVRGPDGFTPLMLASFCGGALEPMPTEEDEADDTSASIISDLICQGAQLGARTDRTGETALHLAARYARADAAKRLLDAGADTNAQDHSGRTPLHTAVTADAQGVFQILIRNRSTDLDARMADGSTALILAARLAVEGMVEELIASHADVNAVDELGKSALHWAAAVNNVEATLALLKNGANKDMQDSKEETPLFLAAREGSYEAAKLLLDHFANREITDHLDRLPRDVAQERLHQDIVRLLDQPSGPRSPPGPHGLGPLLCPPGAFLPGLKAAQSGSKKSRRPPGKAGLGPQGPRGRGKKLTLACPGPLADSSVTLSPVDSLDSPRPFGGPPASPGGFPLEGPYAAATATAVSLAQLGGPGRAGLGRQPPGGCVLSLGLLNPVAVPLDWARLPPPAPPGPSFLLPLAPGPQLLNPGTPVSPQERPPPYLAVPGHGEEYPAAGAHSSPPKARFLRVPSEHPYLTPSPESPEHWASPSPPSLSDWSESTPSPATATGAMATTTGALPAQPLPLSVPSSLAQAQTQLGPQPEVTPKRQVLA
# [10] = probe aEGFR binding to arrayed compounds – biochemical, biotinylated probe, 635/667 nm fluorescence, primary screen (AID 1097); details: small-molecule microarray, higher = more signal;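 further: probe is a biotinylated anti-EGFR antibody binding compounds printed on slides; score combines fluorescence near 667 nm and signal to noise of each spot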
# [11] = tested on: Plasmodium falciparum Sir2 (PF13_0152, Sir2A); assay: Plasmodium falciparum Sir2A binding compounds – biochemical, small-molecule microarray, 635 nm fluorescence, primary screen (AID 1098); details: fluorescence 635 nm, higher = more signal;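 further: score merges spot fluorescence intensity with its signal-to-noise ratio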
# [12] = probe aDKK1 binding to arrayed compounds – biochemical, biotinylated probe, 635/667 nm fluorescence, primary screen (AID 1099); details: small-molecule microarray, higher = more signal;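 further: score merges 667nm spot fluorescence with signal to noise across triplicate slides; reference of the scale not given here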
# [13] = probe aCHRDL2 binding to arrayed compounds – biochemical, biotinylated probe, 635/667 nm fluorescence, primary screen (AID 1100); details: small-molecule microarray, higher = more signal
# [14] = change in splice reporter luminescence, either direction, cell-based, HEK293, spliceosome inhibition project, primary screen (AID 1101); details: HEK293 splicing luciferase reporter, 24 h, higher = more signal, called active from +8 up or from −8 down;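 further: HEK293 cells carrying a splicing-competent luciferase reporter gene; test concentration not given here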
# [15] = target: Fibroblast growth factor 10 (Homo sapiens) (UniProt O15520); assay: compounds binding fibroblast growth factor 10 – biochemical, small-molecule microarray, 635 nm fluorescence, primary screen (AID 1102); details: FGF10 binding, fluorescence 635 nm, higher = more signal
# Chain of Fibroblast growth factor 10 (Homo sapiens) (O15520 whole entry, looked up): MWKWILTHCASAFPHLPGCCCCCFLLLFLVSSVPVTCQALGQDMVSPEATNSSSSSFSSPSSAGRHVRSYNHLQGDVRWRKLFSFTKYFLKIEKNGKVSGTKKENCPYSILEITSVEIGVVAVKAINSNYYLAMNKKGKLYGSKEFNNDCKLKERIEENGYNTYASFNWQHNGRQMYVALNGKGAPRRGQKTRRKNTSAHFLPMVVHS
# [16] = tested on: glycogen synthase kinase-3 (GSK3A per assay name; protocol says GSK3B); assay: compounds binding glycogen synthase kinase-3 – biochemical, small-molecule microarray, 635 nm fluorescence, GSK3A, primary screen (AID 1103); details: fluorescence 635 nm, higher = more signal; further: the record names both GSK3A and GSK3B
# [17] = target: Epidermal growth factor receptor (Homo sapiens) (UniProt P00533); assay: compounds binding epidermal growth factor receptor – biochemical, small-molecule microarray, 635 nm fluorescence, primary screen (AID 1104); details: EGFR binding, higher = more signal;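 further: score merges 667 nm emission intensity with spot signal to noise over triplicate slides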
# Chain of Epidermal growth factor receptor (Homo sapiens) (P00533 whole entry, looked up): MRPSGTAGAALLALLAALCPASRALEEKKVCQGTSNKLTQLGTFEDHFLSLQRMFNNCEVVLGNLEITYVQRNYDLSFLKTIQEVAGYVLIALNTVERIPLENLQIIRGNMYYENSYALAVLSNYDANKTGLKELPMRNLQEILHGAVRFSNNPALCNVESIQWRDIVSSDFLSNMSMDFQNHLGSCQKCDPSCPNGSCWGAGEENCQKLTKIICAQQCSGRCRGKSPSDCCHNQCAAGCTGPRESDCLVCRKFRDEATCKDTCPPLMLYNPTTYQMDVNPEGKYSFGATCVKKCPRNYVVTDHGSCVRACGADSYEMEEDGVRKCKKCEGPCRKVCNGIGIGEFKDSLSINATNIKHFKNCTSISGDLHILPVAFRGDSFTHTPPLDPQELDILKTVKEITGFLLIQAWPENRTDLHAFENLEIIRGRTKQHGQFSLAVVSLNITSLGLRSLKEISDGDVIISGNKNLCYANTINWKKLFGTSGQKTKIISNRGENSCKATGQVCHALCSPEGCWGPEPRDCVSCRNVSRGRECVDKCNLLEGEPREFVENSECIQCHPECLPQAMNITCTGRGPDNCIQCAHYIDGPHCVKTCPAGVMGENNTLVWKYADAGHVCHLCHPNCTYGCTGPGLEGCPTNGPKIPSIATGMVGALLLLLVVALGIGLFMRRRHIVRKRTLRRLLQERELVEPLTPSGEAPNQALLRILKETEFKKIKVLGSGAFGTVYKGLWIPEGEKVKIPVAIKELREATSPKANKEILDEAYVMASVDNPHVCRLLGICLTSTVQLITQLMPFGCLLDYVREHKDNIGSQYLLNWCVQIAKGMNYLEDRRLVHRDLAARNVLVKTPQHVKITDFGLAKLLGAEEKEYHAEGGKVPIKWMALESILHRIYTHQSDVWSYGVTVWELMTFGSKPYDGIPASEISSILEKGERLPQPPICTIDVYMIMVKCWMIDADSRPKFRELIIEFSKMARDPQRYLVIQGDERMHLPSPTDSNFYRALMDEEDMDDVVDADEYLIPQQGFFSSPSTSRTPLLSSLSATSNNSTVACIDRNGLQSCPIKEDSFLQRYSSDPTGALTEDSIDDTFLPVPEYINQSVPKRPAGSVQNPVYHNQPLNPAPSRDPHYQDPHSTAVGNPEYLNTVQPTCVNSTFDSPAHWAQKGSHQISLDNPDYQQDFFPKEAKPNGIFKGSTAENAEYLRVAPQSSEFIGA
# [18] = target: Follistatin-related protein 3 (Homo sapiens) (UniProt O95633); assay: compounds binding follistatin-related protein 3 – biochemical, small-molecule microarray, 635 nm fluorescence, primary screen (AID 1105); details: FSTL3 binding, higher = more signal;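 further: score merges emission near 667 nm and signal to noise per printed spot across three slides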
# Chain of Follistatin-related protein 3 (Homo sapiens) (O95633 whole entry, looked up): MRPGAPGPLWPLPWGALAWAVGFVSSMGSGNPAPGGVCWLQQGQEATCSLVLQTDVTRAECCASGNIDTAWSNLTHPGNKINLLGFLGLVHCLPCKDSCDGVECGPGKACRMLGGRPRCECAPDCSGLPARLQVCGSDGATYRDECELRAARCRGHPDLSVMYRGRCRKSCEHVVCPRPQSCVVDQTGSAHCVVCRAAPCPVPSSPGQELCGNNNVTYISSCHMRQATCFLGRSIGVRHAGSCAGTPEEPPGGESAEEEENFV
# [19] = target: Dickkopf-related protein 1 (Homo sapiens) (UniProt O94907); assay: small molecules binding DKK1 protein – biochemical, small-molecule microarray, 635 nm fluorescence scan, primary screen (AID 1106); details: higher = more signal;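 further: score merges emission near 667 nm with signal to noise over three replicate slides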
# Chain of Dickkopf-related protein 1 (Homo sapiens) (O94907 whole entry, looked up): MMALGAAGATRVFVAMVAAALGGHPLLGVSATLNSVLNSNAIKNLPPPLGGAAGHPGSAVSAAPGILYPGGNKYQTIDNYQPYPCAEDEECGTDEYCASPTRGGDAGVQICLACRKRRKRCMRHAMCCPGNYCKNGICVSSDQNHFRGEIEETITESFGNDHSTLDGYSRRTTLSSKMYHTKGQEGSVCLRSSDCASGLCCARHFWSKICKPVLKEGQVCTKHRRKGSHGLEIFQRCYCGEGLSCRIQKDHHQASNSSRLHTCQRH
# [20] = tested on: Inhibin beta A chain (activin A); assay: small molecules binding activin A – biochemical, small-molecule microarray, 635 nm fluorescence scan, primary screen (AID 1107); details: INHBA, higher = more signal;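 further: mouse activin A protein probed at 4.33 µg/mL on printed slides; score merges bound-protein fluorescence near 667 nm with spot signal-to-noise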
Compound,composite z-score [1],z-score [2],z-score [3],z-score [4],composite z-score [5],z-score [6],composite z-score [7],composite z-score [8],composite z-score [9],composite z-score [10],composite z-score [11],composite z-score [12],composite z-score [13],z-score [14],composite z-score [15],composite z-score [16],composite z-score [17],composite z-score [18],composite z-score [19],composite z-score [20]
CC[C@@H](O[Si](C#C[Si](C(C)C)(C(C)C)C(C)C)(C(C)C)C(C)C)c1cn(Cc2cccc(Cl)c2)nn1,0.869,0.978 (inactive),0.719 (inactive),1.44 (inactive),-0.0557,0.909 (inactive),-0.138,0.523,0.932,-0.113,0.433,-0.0597,-0.3,0.453 (inactive),0.418,0.791,0.293,0.775,0.388,0.232
CCOC(=O)C[C@H]1[C@H](OC(=O)c2cc3ccccc3oc2=O)[C@@H](NC(=O)c2ccc(-c3ccccc3)cc2)c2cc(OCCCO)ccc2N1C(=O)Cc1ccc(OC)cc1,1.2,-0.792 (inactive),-0.398 (inactive),-0.077 (inactive),1.93,-0.423 (inactive),-0.212,0.421,1.11,0.148,0.782,0.0384,-0.037,0.595 (inactive),1.04,0.889,0.419,0.686,0.682,0.321
COc1ccc(C#Cc2ccc3c(c2)[C@]2(C(=O)N3)[C@H](c3ccccc3OCCO)N3[C@H](c4ccccc4)[C@H](c4ccccc4)OC(=O)[C@H]3[C@@H]2C(=O)NC[C@H](O)c2ccccc2)cc1,1.54,2.42 (inactive),2.18 (inactive),2.92 (inactive),3,2.11 (inactive),-0.0168,1.58,1.08,0.095,1.3,0.183,-0.0392,-2.01 (inactive),1.33,1.31,0.573,1.34,1.2,-0.0784
CN(C)C(=O)[C@]1(CCS(=O)(=O)c2ccccc2)N=C(c2ccc(OCCCO)cc2)O[C@@H]1c1ccccc1CN=[N+]=[N-],1.55,0.106 (inactive),0.349 (inactive),2.18 (inactive),3.48,0.157 (inactive),-0.0079,0.136,1.09,-0.025,1.45,-0.326,0.32,-0.153 (inactive),1.26,1.24,-0.126,0.425,-0.142,0.869
CC[C@H]1C2=C3C(CC[C@H]4C(OCc5ccc(F)cc5C(F)(F)F)OC[C@](C)([C@@H]34)N(C(=O)OC(C)(C)C)C2)C(COC(C)=O)C1COC(C)=O (stereo not given in full),0.454,-0.284 (inactive),0.387 (inactive),1.46 (inactive),2.89,-1.31 (inactive),0.0909,0.539,1.13,0.0507,0.386,0.62,0.971,-0.695 (inactive),0.402,0.665,-0.379,0.418,-0.583,0.691
CCOC(=O)C[C@H]1[C@H](OC(=O)Cc2ccc3c(c2)OCO3)[C@@H](NC(=O)CC(C)C)c2cc(OCCCO)ccc2N1C(=O)c1ccc2ccccc2n1,0.516,-0.0651 (inactive),-0.943 (inactive),-0.0443 (inactive),0.452,0.431 (inactive),-0.145,0.988,0.647,-0.178,1.26,0.0956,-0.252,-0.881 (inactive),0.891,0.614,0.255,1.19,0.743,0.242
[N-]=[N+]=NCc1ccccc1[C@H]1OC(c2ccc(OCCCO)cc2)=N[C@@]1(Cc1ccccc1N=[N+]=[N-])C(=O)O,1.57,-0.467 (inactive),-4.46 (inactive),-1.66 (inactive),2.78,-0.0765 (inactive),0.359,0.145,1.06,0.0783,1.07,1.08,0.904,0.258 (inactive),0.716,1.03,-0.0317,0.783,-0.107,0.987
COc1ccc(NN2C(C(O)c3ccc(F)cc3)C=CC3C(=O)N(C4CCCCC4)C(=O)C32)cc1 (stereo not given),1.56,0.0646 (inactive),1.09 (inactive),0.91 (inactive),3.24,-0.637 (inactive),0.12,0.169,1.07,0.0903,0.565,0.959,0.763,-0.794 (inactive),0.995,0.928,0.801,1.01,0.129,1.24
CC1C2C(CCCO)=CC(C3C(=O)N(C)C(=O)C23)N1Cc1cccc(OC(F)(F)F)c1 (stereo not given),1.53,0.573 (inactive),-0.951 (inactive),1.61 (inactive),3.13,0.964 (inactive),0.156,0.148,0.769,0.1,1.47,0.784,0.44,-1.06 (inactive),0.684,1.3,0.0422,0.231,-0.124,0.527
COC(=O)[C@H]1N=C(c2ccc(OCCCO)cc2)O[C@H]1c1ccccc1N=[N+]=[N-],1.08,-0.651 (inactive),-4.13 (inactive),-1.09 (inactive),2.73,0.112 (inactive),0.588,0.0025,-0.0392,0.131,1.08,0.927,1.34,-0.977 (inactive),-0.0781,0.205,-0.454,-0.359,-0.529,1.21
